According to PubChem BioAssay (Tox21):
Results filed as inconclusive are left out. A call without a number means that no potency is given here. A number with no mark means an inactive call. The source made the active and inactive calls. The call rests on the fitted dose curve; in most records, active means well fitted curve in the direction sought with a large enough effect in the repeat runs; inconclusive means weak or mixed curves; inactive means no such curve, though single readings can be large; an effect the other way counts as inactive or inconclusive. Where a SMILES comes first, the peptide text is derived from it.

Key:
[1] = qHTS RealTime-Glo MT Cell Viability Assay in HEK293 cells - 24 hour (AID 1224886); further: top concentration of the series differs between compounds; nearly all actives have a fitted effect of over 50% in size
Outline: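 Homogeneous bioluminescent viability format in HEK293 cells (600 cells/well). Following 5 h at 37 C/5% CO2, 23 nL compound was pintooled; the signal was measured repeatedly during 40 h incubation.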

[2] = qHTS RealTime-Glo MT Cell Viability Assay in HEK293 cells - 8 hour (AID 1224887); further: top concentration of the series differs between compounds; nearly all actives have a fitted effect of over 50% in size
Outline: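 600 HEK293 cells per well, dispensed already mixed with RealTime-Glo MT reagents. Compound dosing came 5 h later. The same wells were read for luminescence at 0, 8, 16, 24, 32 and 40 h of exposure at 37 C.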

[3] = A CellTox Green Cytotoxicity Assay to monitor cytotoxicity in HEK293 cells - 16 hour (AID 1224888); further: nearly all actives have a fitted effect of over 35% in size; further: potency means the concentration at half of the fitted maximal effect
Outline: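 Dead-cell fluorescence measured kinetically: asymmetric cyanine dye, HEK293, 600 cells/well, 5 h settle, 23 nL cpd/DMSO, 37 C, reads 0–40 h every 8 h.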

[4] = qHTS RealTime-Glo MT Cell Viability Assay in HepG2 cells - 0 hour (AID 1224889); further: nearly all actives have a fitted effect of over 50% in size
Outline: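 Cell number in HepG2 cultures estimated from NanoLuc luminescence generated by metabolic reduction of a prosubstrate by living cells. The homogeneous, nonlytic format allowed repeated reads at 0, 8, 16, 24, 32 and 40 h of compound exposure.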

[5] = A CellTox Green Cytotoxicity Assay to monitor cytotoxicity in HepG2 cells - 8 hour (AID 1224890); further: nearly all actives have a fitted effect of over 45% in size; further: potency means the concentration at half of the fitted maximal effect
Outline: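 First, HepG2 cells (600/well) mixed with reagent were plated; second, after 5 h at 37 C they received compounds via pintool; third, fluorescence was measured at 0 h through 40 h at 8 h intervals.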

[6] = qHTS assay to identify small molecule antagonists of the estrogen receptor alpha (ER-alpha) signaling pathway using the BG1 cell line in the presence of 0.1 nM 17-beta-estradiol - cell viability counter screen (AID 1259241); further: nearly all actives have a fitted effect of over 40% in size
Outline: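 Following 5 days in phenol red-free medium with charcoal-stripped serum, VM7Luc4E2 cells received test compounds alongside 0.1 nM 17beta-estradiol (final) at 37C for 22 hr. Live cells were then quantified via protease-substrate fluorescence.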

[7] = qHTS assay to identify small molecule antagonists of the androgen receptor (AR) signaling pathway using the MDA cell line in the presence of 0.5 nM R1881 - cell viability counter screen (AID 1259242); further: nearly all actives have a fitted effect of over 45% in size
Outline: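 qHTS format. MDA-kb2 (MMTV-luc, AR/GR responsive) + cpd + 0.5 nM R1881 final, 16 hr 37C/0% CO2 → CellTiter-Fluor 30 min → fluorescence intensity.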

[8] = biological target: Androgen receptor (Homo sapiens) (UniProt P10275); assay: qHTS assay to identify small molecule antagonists of the androgen receptor (AR) signaling pathway using the MDA cell line in the presence of 0.5 nM R1881 (AID 1259243); further: nearly all actives have a fitted effect of over 50% in size
Chain of Androgen receptor (Homo sapiens) (P10275 whole entry, looked up): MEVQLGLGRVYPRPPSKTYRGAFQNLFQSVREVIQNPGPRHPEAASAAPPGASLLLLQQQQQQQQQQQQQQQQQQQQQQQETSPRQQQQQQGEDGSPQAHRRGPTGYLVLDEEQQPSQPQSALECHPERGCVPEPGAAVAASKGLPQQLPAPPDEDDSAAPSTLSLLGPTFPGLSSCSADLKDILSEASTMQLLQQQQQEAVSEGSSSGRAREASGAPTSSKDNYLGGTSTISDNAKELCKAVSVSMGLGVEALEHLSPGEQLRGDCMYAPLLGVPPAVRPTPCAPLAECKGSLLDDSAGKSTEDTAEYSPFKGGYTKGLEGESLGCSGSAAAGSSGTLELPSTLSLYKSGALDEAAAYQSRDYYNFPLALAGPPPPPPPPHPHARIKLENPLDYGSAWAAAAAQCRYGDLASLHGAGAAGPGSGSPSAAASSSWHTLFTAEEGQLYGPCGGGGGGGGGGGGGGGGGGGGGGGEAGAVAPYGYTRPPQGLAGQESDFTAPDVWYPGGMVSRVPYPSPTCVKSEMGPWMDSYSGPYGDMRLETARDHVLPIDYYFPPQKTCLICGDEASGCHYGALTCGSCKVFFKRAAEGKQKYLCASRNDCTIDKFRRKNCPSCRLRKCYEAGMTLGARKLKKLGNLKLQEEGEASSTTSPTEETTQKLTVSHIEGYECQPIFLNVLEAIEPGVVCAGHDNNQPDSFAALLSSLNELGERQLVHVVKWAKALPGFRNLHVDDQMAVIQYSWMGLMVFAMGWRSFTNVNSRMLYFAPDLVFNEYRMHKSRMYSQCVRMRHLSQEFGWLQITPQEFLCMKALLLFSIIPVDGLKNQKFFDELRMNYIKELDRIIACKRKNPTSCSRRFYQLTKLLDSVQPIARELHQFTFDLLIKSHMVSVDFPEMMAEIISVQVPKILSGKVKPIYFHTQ
Outline: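 Antagonist mode quantitative HTS in MDA-kb2 MMTV-luciferase cells, agonist R1881 at 0.5 nM final, 16 hr exposure at 37C and 0% CO2, luminescent detection.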

[9] = biological target: Estrogen receptor (Homo sapiens) (UniProt P03372); assay: qHTS assay to identify small molecule antagonists of the estrogen receptor alpha (ER-alpha) signaling pathway using the BG1 cell line in the presence of 0.1 nM 17-beta-estradiol (AID 1259244); further: nearly all actives have a fitted effect of over 50% in size
Chain of Estrogen receptor (Homo sapiens) (P03372 whole entry, looked up): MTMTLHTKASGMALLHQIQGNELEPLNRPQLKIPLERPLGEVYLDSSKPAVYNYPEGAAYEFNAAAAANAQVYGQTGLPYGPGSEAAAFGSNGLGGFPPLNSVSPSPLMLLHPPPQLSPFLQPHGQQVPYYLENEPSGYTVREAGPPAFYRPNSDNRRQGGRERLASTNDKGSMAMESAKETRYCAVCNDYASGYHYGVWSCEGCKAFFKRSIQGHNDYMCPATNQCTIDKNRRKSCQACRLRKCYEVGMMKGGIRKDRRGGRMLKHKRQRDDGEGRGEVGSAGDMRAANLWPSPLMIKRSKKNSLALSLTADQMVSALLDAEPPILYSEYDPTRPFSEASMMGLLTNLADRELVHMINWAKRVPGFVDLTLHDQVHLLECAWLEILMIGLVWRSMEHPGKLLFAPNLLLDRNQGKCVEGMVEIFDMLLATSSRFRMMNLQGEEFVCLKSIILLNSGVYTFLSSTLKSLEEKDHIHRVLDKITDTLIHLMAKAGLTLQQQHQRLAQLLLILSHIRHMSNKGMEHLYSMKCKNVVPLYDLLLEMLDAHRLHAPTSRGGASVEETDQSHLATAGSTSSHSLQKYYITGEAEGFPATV
Outline: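 Reporter is a stably transfected luciferase under four estrogen responsive elements in VM7Luc4E2 cells expressing native full-length ER-alpha; inhibition of 0.1 nM (final) 17beta-estradiol-driven signal over 22 h is read by luminescence.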

| SMILES | Potency [1] | Potency [2] | Potency [3] | Potency [4] | Potency [5] | outcome [6] | outcome [7] | Potency [8] | outcome [9] |
| --- | --- | --- | --- | --- | --- | --- | --- | --- | --- |
| C/C=C(\C)C(C)=O | inactive | inactive | inactive | inactive | inactive | inactive | inactive | inactive | inactive |
| CCCCCCCCCOC(=O)CCCCC(=O)OCCCCCCC | inactive | inactive | 27.5 µM (active) | inactive | 38.9 µM (active) | inactive | inactive |  |  |
| N#Cc1cscn1 | inactive | inactive | inactive | inactive | inactive | inactive | inactive |  |  |
| O=C(O)CONC(=O)c1ccccc1 | inactive | inactive | inactive | inactive | inactive | inactive | inactive |  |  |
| CC(=O)O[C@H]1C[C@@H]2CC[C@@]1(C)C2(C)C | inactive | inactive | inactive | inactive | inactive | inactive | inactive | inactive |  |
| CC1=NN(c2ccc(S(=O)(=O)O)cc2)C(=O)C1 | inactive | inactive | inactive | inactive | inactive | inactive | inactive |  |  |
| OCC1CCC(CO)CC1 (stereo not given) | inactive | inactive | inactive | inactive | inactive | inactive | inactive | inactive | inactive |
| OC[C@@H](O)C(O)[C@@H](O)CO (stereo not given in full) | inactive | inactive | inactive | inactive | inactive | inactive | inactive |  |  |
| CC(C)=CCC/C(C)=C/COC=O | inactive | inactive | inactive | inactive | inactive | inactive | inactive |  |  |
| Cc1c(C(=O)c2c[nH]n(C)c2=O)ccc(S(C)(=O)=O)c1C1=NOCC1 | inactive | inactive | inactive | inactive | inactive | inactive | inactive | inactive | inactive |
| C=CCCCCCCCC | inactive | inactive | inactive | inactive | inactive | inactive | inactive |  |  |
| C=Cc1ccc(C(C)(C)C)cc1 | inactive | inactive | inactive | inactive | inactive | inactive |  |  |  |
| CNCCS(=O)(=O)O | inactive | inactive | inactive | inactive | inactive | inactive | inactive |  |  |
| CC(=O)CC(=O)OC(C)(C)C | inactive | inactive | inactive | inactive | inactive | inactive | inactive | inactive | inactive |
| CC(=O)N[C@@H](CO)C(=O)N[C@@H](CC(=O)O)C(=O)N[C@@H](CCCCN)C(=O)N1CCC[C@H]1C(=O)O (Ac-SDKP-OH) | inactive | inactive | inactive | inactive | inactive | inactive | inactive | inactive |  |
| CC(=O)OC(C)=O | inactive | inactive | inactive | inactive | inactive | inactive | inactive |  |  |
| C=C(C)C1CC=C(C)C(=O)C1 (stereo not given) | inactive | inactive | inactive | inactive | inactive | inactive | inactive |  |  |
| CC(=O)O[Si](C)(OC(C)=O)OC(C)=O | inactive | inactive | inactive | inactive | inactive | inactive | inactive |  |  |
| CCO[Si](CC)(OCC)OCC | inactive | inactive | inactive | inactive | inactive | inactive | inactive | inactive | inactive |
| CCCCSCCCC | inactive | inactive | inactive | inactive | inactive | inactive | inactive |  |  |
| CC(O)COC(C)(C)C (stereo not given) | inactive | inactive | inactive | inactive | inactive | inactive | inactive |  |  |
| CCCCC1CCC(O)CC1 (stereo not given) | inactive | inactive | inactive | inactive | inactive | inactive | inactive | inactive |  |
| C=C(C)[C@@H]1CC=C(C)C(=O)C1 | inactive | inactive | inactive | inactive | inactive | inactive | inactive |  |  |
| CC(=O)OC1CCCCC1C(C)(C)C (stereo not given) | inactive | inactive | inactive | inactive | inactive | inactive | inactive | inactive | inactive |
| CC(C)CCOC(=O)c1ccccc1 | inactive | inactive | inactive | inactive | inactive | inactive | inactive |  |  |
| Cc1cccc(Cl)c1 | inactive | inactive | inactive | inactive | inactive | inactive |  |  |  |
| CC(S)C(C)S (stereo not given) | inactive | inactive | inactive | inactive | inactive | inactive | inactive | inactive | inactive |
| OCC1(CO)COCOC1 | inactive | inactive | inactive | inactive | inactive | inactive | inactive |  |  |
| Cc1ccc(C)c([N+](=O)[O-])c1 | inactive | inactive | inactive | inactive | inactive | inactive | inactive |  |  |
| C/C=C(\C)C(=O)OCCc1ccccc1 | inactive | inactive | inactive | inactive | inactive | inactive | inactive |  |  |
